This is a sample that favours compounds with a hit; in the whole collection about 4.1% have one here.
tim10-1 inh: growth inhibitors of tim10-1 mutant yeast, primary screen, luminescence, uHTS; S. cerevisiae tim10-1 ts strain growth, BacTiter-Glo, 24 h; 330,000 compounds, 2.2% hits; AID 463190, 2010; inhibition, % at 20 µM;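 active = inhibition of at least 40%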;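 also: mutant grown at 25 °C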
tim23-1 inh: growth inhibitors of tim23-1 mutant yeast, primary screen, luminescence, uHTS | S. cerevisiae tim23-1 growth, BacTiter-Glo luminescence, 24 h | inhibition, % at 20 µM | 330,000 compounds, 1.3% hits;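 active = growth inhibition of the mutant yeast at or above 50%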;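 also: temperature-sensitive mutant grown at 25 °C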
TIM10 inh: growth inhibitors of isogenic TIM10 control yeast, primary screen, counter-screen for tim10-1 yeast inhibitor project, luminescence, uHTS; inhibition, % at 10 µM; 330,000 compounds, 1.4% hits; S. cerevisiae TIM10 strain growth, BacTiter-Glo luminescence, 24 h; AID 463195, 2010;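 active = inhibition of 40% or more at the single tested concentration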;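 also: wild-type TIM10 isogenic control strain grown at permissive 25 °C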
PfHsp90 yeast 2: growth inhibition of PfHsp90-expressing yeast, primary screen, antimalarial PfHsp90 inhibitor project, S. cerevisiae, BacTiter-Glo luminescence, single point, set 2; BacTiter-Glo ATP, 48 h; yeast lacking PDR1 and PDR3 efflux regulators; 310,000 compounds, 0.32% hits; inhibition, % at 9.4 µM;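 active = every replicate shows inhibition above about 80%, whatever the replicate mean, limit read from the data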
NALP3 yeast inh: NALP3 inflammasome inhibitors in reconstituted yeast, primary screen, luminescence, uHTS | AID 2825, 2010 | inhibition, % at 10 µM | 330,000 compounds, 0.39% hits | Yeast reconstituted NLRP3/ASC/caspase-1, beta-gal luminescence, 24 h;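 active = inhibition of 50% or more; inactive = inhibition below 50%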
NALP1 inh: NALP1 inflammasome inhibitors in reconstituted yeast, colorimetric, S. cerevisiae, triplicate retest. S. cerevisiae NALP1/ASC/caspase-1 growth, X-gal OD620, 72 h. inhibition, % at 10 µM. 280,000 compounds, 0.61% hits. AID 2071, 2009; in the data active = inhibition mostly above about 24%, no sharp cut-off; inactive = mostly below about 32%
tim10 confirm: growth inhibitors of wild-type TIM10 yeast, confirmation, counter-screen for tim10-1 synthetic lethality project, single concentration, luminescence, S. cerevisiae | shares compounds with TIM10 inh | AID 463215, 2010 | 4,600 compounds, 63% hits | S. cerevisiae tim10 strain growth, BacTiter-Glo luminescence, 24 h | inhibition, % at 10 µM;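 active = inhibition of yeast growth at or above a set limit in either of two replicates at 10 µM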; also: this counterscreen used the strain with wild-type TIM10
Hits are given with their value.

Screening Cc1cc2oc(=O)ccc2cc1[N+](=O)[O-] returned tim10-1 inh inactive, tim23-1 inh inactive, TIM10 inh inactive, PfHsp90 yeast 2 inactive, NALP3 yeast inh inactive and NALP1 inh inactive.
For C[C@@H]1O[C@@H](O[C@H]2[C@H](O[C@H]3C[C@]4(C)C(C[C@@H](O)C5C([C@]6(C)CC[C@@H](C(C)(C)O)O6)CC[C@]54C)[C@@]4(C)CC[C@H](O)C(C)(C)C34)O[C@H](CO)[C@@H](O)[C@@H]2O)[C@H](O)[C@H](O)[C@H]1O (stereo not given in full) the results were tim10-1 inh inactive, tim23-1 inh inactive, TIM10 inh inactive, PfHsp90 yeast 2 inactive and NALP3 yeast inh inactive.
For Cn1c(SCc2ccc(C#N)cc2)nnc1-c1cccc(Cl)c1 the results were tim10-1 inh inactive, tim23-1 inh inactive, TIM10 inh 45.5, PfHsp90 yeast 2 inactive, NALP3 yeast inh inactive, NALP1 inh inactive and tim10 confirm inactive.
`CCOC(=O)c1cc2cc3ccccc3cc2[nH]1` gave tim10-1 inh inactive, tim23-1 inh inactive, TIM10 inh 43, PfHsp90 yeast 2 inactive, NALP3 yeast inh inactive, NALP1 inh inactive and tim10 confirm inactive.
For Cc1cccc(/C=N/n2c(C3CCCCC3)n[nH]c2=S)c1 the results were tim10-1 inh inactive, tim23-1 inh inactive, TIM10 inh 40.3, PfHsp90 yeast 2 inactive, NALP3 yeast inh inactive, NALP1 inh inactive and tim10 confirm 49.0.
`O=[N+]([O-])/C=C/c1cn(Cc2ccccc2)c2ccccc12` gave tim10-1 inh inactive, tim23-1 inh inactive, TIM10 inh 46.5, PfHsp90 yeast 2 93.1, NALP3 yeast inh inactive, NALP1 inh inactive and tim10 confirm 56.1.
`C=CCOC(=O)C1=C(C)NC(=S)NC1/C=C/c1ccccc1` (stereo not given) gave tim10-1 inh inactive, tim23-1 inh inactive, TIM10 inh 43.3, PfHsp90 yeast 2 inactive, NALP3 yeast inh inactive, NALP1 inh inactive and tim10 confirm inactive.
O=S(=O)(c1ccc2c(c1)OCCO2)N1C[C@@H]2C[C@H]1CN2S(=O)(=O)c1c(F)cccc1F was read as tim10-1 inh inactive, tim23-1 inh inactive, TIM10 inh inactive, PfHsp90 yeast 2 inactive and NALP3 yeast inh inactive.
`CC(C)N=C1NN=C(c2cccs2)CS1` gave tim10-1 inh inactive, tim23-1 inh inactive, TIM10 inh inactive, PfHsp90 yeast 2 inactive, NALP3 yeast inh inactive and NALP1 inh inactive.
For Cc1cc(NC(=O)CCCS(=O)(=O)c2nc(-c3cccs3)cc(C(F)(F)F)n2)no1 the results were tim10-1 inh inactive, tim23-1 inh inactive, TIM10 inh 48.6, PfHsp90 yeast 2 inactive, NALP3 yeast inh inactive, NALP1 inh inactive and tim10 confirm 37.3.
`COc1cc(OC)cc(-c2nc3ccccc3c(=O)n2OC(=O)c2ccc(C)c(C)c2)c1` gave tim10-1 inh inactive, tim23-1 inh inactive, TIM10 inh 50.3, PfHsp90 yeast 2 inactive, NALP3 yeast inh inactive, NALP1 inh inactive and tim10 confirm inactive.
Cc1cc(-c2nnc(SCC(=O)Nc3ccccc3)n2C)no1 was read as tim10-1 inh inactive, tim23-1 inh inactive, TIM10 inh 53.6, PfHsp90 yeast 2 inactive, NALP3 yeast inh inactive, NALP1 inh inactive and tim10 confirm inactive.
Cc1ccc(C(O)P(=O)(OC2CCCCC2)OC2CCCCC2)cc1 (stereo not given) was read as tim10-1 inh inactive, tim23-1 inh inactive, TIM10 inh 40.4, PfHsp90 yeast 2 inactive, NALP3 yeast inh inactive, NALP1 inh inactive and tim10 confirm 38.8.
For C#CCOCCOCCOCCNc1nc(N2CCN(C(=O)Cn3cc(CCCN=C(N)N)nn3)CC2)nc(N2CCN(C(=O)[C@H](C)n3cc(CCCN=C(N)N)nn3)CC2)n1 the results were tim10-1 inh inactive, tim23-1 inh inactive, TIM10 inh 60.5, PfHsp90 yeast 2 inactive, NALP3 yeast inh inactive, NALP1 inh inactive and tim10 confirm inactive.
For CCOC(=O)c1c(C)[nH]c(C(=O)N/N=C/c2ccc(Br)cc2)c1C the results were tim10-1 inh inactive, tim23-1 inh inactive, TIM10 inh 50, PfHsp90 yeast 2 inactive, NALP3 yeast inh inactive, NALP1 inh inactive and tim10 confirm 46.
Screening Cc1ccc(C(=O)Nc2cccc(C(=O)NC3CCCC3)c2)cc1 returned tim10-1 inh inactive, tim23-1 inh inactive, TIM10 inh inactive, PfHsp90 yeast 2 inactive, NALP3 yeast inh inactive and NALP1 inh inactive.
CCOc1ccccc1Nc1ncnc2ccc(Br)cc12 was read as tim10-1 inh inactive, tim23-1 inh inactive, TIM10 inh inactive, PfHsp90 yeast 2 inactive, NALP3 yeast inh inactive and NALP1 inh inactive.
CCN(CC(=O)NCc1ccc(Cl)cc1)CC(=O)NC1(C#N)CCCC1 was read as tim10-1 inh inactive, tim23-1 inh inactive, TIM10 inh inactive, PfHsp90 yeast 2 inactive, NALP3 yeast inh inactive and NALP1 inh inactive.
For N=c1c2c3c(sc2ncn1Cc1ccco1)CCCCC3 the results were tim10-1 inh inactive, tim23-1 inh inactive, TIM10 inh inactive, PfHsp90 yeast 2 inactive, NALP3 yeast inh inactive and NALP1 inh inactive.
Screening COc1ccc(CCNC(=O)c2c(Cl)ccc(Cl)c2OC)cc1OC returned tim10-1 inh inactive, tim23-1 inh inactive, TIM10 inh inactive, PfHsp90 yeast 2 inactive, NALP3 yeast inh inactive and NALP1 inh inactive.
Screening COc1ccc(-c2cc(C3CCN(c4cc(Cl)nc(N)n4)CC3)[nH]n2)cc1 returned tim10-1 inh inactive, tim23-1 inh inactive, TIM10 inh 42.9, PfHsp90 yeast 2 inactive, NALP3 yeast inh inactive, NALP1 inh inactive and tim10 confirm inactive.
Screening COc1ccc(/C=C/c2nc3ccccc3n2Cc2ccccc2OC)cc1 returned tim10-1 inh inactive, tim23-1 inh inactive, TIM10 inh inactive, PfHsp90 yeast 2 inactive, NALP3 yeast inh inactive and NALP1 inh inactive.
CCCCN(CC)CCCNC(=O)c1ccc2c(c1)N(CC)C(=O)c1ccccc1S2(=O)=O was read as tim10-1 inh inactive, tim23-1 inh inactive, TIM10 inh inactive, PfHsp90 yeast 2 inactive, NALP3 yeast inh inactive and NALP1 inh inactive.
CCOC12NC(=O)CC(=O)N1C(c1ccccc1)=CS2 (stereo not given) was read as tim10-1 inh inactive, tim23-1 inh inactive, TIM10 inh 43, NALP3 yeast inh inactive, NALP1 inh inactive and tim10 confirm inactive.
For Cc1ccccc1OCC(=O)OCC(=O)NCCc1ccccc1 the results were tim10-1 inh inactive, tim23-1 inh inactive, TIM10 inh inactive, PfHsp90 yeast 2 inactive and NALP3 yeast inh inactive.
Screening CC(=O)OCC(=O)[C@@]1(O)[C@H](C)C[C@H]2[C@@H]3CCC4=CC(=O)C=C[C@]4(C)[C@@]3(F)[C@@H](O)C[C@@]21C returned tim10-1 inh inactive, tim23-1 inh inactive, TIM10 inh inactive, PfHsp90 yeast 2 inactive, NALP3 yeast inh inactive and NALP1 inh inactive.
Screening O=C(Cc1cccc(NC(=O)C2CCCN(C(=O)C3CCC3)C2)c1)Nc1cccc(C(=O)N2CCOCC2)c1 (stereo not given) returned PfHsp90 yeast 2 inactive.
